Our source for the Potency and outcome values is PubChem BioAssay (Tox21).

Assay [1] in a line: qHTS assay to identify small molecule antagonists of the sonic hedgehog signaling (Shh) pathway (AID 1259369; calls by dose curve; further: nearly all actives have a fitted effect of over 45% in size; further: potency means the concentration at half of the fitted maximal effect). A digest of the protocol: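 Conditioned medium drives Shh signalling in 3T3Gli1-Luc cells; compounds in DMSO co-applied, 24hr at 37 C, then luciferase luminescence.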
Assay [2] concerns the target Estrogen receptor beta (Homo sapiens) (UniProt Q92731). Nature of the assay: qHTS assay to identify small molecule agonists of the estrogen receptor beta (ER-beta) signaling pathway (AID 1259377; active means well fitted activation curve with a large enough effect in the signal ratio in the repeat runs, not every such curve was filed as active; the % refers to the signal ratio). In outline:
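qHTS in ER-beta-UAS-bla HEK293T cells: 6 hr settling, then 16 hr compound at 37C, then LiveBLAzer substrate 2 h at RT before fluorescence reading.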
In general terms: In qHTS, concentration-response curves come from the screen itself.

The target is the same in assay [3]. Nature of the assay: qHTS assay to identify small molecule antagonists of the estrogen receptor beta (ER-beta) signaling pathway (AID 1259378; active means well fitted inhibition curve with a large enough effect in the signal ratio in the repeat runs, not every such curve was filed as active; the % refers to the signal ratio). In outline:
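Antagonist mode: compounds added to beta-lactamase reporter HEK293T ER-beta-UAS cells stimulated with E2 (1nM final), 16 hr at 37C. LiveBLAzer B/G FRET substrate, 2 hours room temperature, fluorescence read-out.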

Assay [4] is described as follows: qHTS assay to identify small molecule agonists of the androgen receptor (AR) signaling pathway in the presence of an antagonist - cell viability counter screen (AID 1259379). Further: nearly all actives have a fitted effect of over 25% in size. Further: potency means the concentration at half of the fitted maximal effect. In outline:
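A CellTiter-Fluor read-out measured viability of MDA-kb2 reporter cells (MMTV promoter with AR and GR response elements). Treatment: nilutamide 3.0uM final with compounds at 15 concentrations, 16 hr, 37C, 0% CO2.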

The target of assay [5] is Androgen receptor (Homo sapiens) (UniProt P10275). Nature of the assay: qHTS assay to identify small molecule agonists of the androgen receptor (AR) signaling pathway in the presence of an antagonist (AID 1259381; calls by dose curve; further: nearly all actives have a fitted effect of over 15% in size). A digest of the protocol: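 Using human MDA-kb2 cells with an MMTV promoter–luciferase construct (AR and GR response elements), agonist activity is scored under 3.0uM nilutamide (final) co-treatment; 16hr incubation, 37C, luminescence readout via ONE-Glo.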
Sequence of Androgen receptor (Homo sapiens) (P10275 whole entry, looked up): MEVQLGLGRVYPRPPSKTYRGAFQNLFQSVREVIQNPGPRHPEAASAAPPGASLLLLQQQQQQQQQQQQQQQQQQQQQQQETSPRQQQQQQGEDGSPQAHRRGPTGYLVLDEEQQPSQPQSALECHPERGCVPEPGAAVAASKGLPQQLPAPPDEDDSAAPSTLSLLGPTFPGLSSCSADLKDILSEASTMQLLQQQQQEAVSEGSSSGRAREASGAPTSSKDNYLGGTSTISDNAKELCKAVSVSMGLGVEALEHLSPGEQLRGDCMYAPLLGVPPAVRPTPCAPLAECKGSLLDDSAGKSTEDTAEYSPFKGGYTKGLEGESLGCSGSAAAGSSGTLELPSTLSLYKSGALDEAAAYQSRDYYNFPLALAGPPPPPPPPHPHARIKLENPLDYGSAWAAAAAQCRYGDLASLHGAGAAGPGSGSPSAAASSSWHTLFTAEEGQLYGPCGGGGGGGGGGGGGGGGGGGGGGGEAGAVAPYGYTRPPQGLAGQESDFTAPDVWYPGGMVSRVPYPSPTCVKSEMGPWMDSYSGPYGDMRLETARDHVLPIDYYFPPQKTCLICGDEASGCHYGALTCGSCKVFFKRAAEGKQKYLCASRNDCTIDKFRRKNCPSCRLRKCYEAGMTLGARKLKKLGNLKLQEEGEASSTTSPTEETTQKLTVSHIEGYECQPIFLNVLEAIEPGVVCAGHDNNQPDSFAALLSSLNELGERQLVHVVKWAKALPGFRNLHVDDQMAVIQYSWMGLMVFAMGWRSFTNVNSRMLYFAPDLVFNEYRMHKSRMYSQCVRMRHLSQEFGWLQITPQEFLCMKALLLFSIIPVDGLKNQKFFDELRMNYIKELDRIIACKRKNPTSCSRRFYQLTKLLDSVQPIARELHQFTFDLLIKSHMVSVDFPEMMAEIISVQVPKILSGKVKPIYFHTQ

A short description of assay [6]: qHTS assay to identify small molecule antagonists of the estrogen receptor beta (ER-beta) signaling pathway - cell viability counter screen (AID 1259382). Further: series mostly up to about 92 µM; nearly all actives have a fitted effect of over 55% in size. In outline:
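Agonist-stimulated (1nM E2) ER-beta-UAS-bla HEK293T cells are incubated with library compounds for 16 hr at 37C. Cell viability is then assessed in the reporter-assay wells by adding CellTiter-Glo and reading luminescence after 30 min.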

Assay [7] addresses Estrogen receptor (Homo sapiens) (UniProt P03372). Nature of the assay: qHTS assay to identify small molecule agonists of the estrogen receptor alpha (ER-alpha) signaling pathway in the presence of an antagonist (AID 1259383; calls by dose curve; further: top concentration of the series differs between compounds; nearly all actives have a fitted effect of over 15% in size). A digest of the protocol: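 Using VM7Luc4E2 cells seeded 24hr before treatment, antagonist ICI-182,780 (10.0nM final) was added, followed by compounds at 15 concentrations. Plates incubated 22hr; ONE-Glo luminescence quantified reporter activity.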

Assay [8] is described as follows: qHTS assay to identify small molecule agonists or antagonists of the thyroid stimulating hormone receptor (TSHR) signaling pathway - wild type cell line counter screen (AID 1259384; calls by dose curve). In outline: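 Counter screen in untransfected Hek293: compounds (15-point titration, triplicate) plus phosphodiesterase inhibitor Ro20-1724 added after 18 h plating; 30 min RT. Intracellular cAMP via competitive d2/cryptate immunoassay, 1 h incubation.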

For assay [9], the target named is Thyrotropin receptor (Homo sapiens) (UniProt P16473). Nature of the assay: qHTS assay to identify small molecule antagonists of the thyroid stimulating hormone receptor (TSHR) signaling pathway (AID 1259385; calls by dose curve; further: nearly all actives have a fitted effect of over 20% in size). A digest of the protocol: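 Antagonist mode: compound-treated TSHR-expressing HEK293 cells were stimulated with 1.5 ng/mL TSH (final) in presence of Ro20-1724 for 30 min at RT. HTRF cAMP detection after 1 h; each compound tested at 15 concentrations, triplicate.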
Sequence of Thyrotropin receptor (Homo sapiens) (P16473 whole entry, looked up): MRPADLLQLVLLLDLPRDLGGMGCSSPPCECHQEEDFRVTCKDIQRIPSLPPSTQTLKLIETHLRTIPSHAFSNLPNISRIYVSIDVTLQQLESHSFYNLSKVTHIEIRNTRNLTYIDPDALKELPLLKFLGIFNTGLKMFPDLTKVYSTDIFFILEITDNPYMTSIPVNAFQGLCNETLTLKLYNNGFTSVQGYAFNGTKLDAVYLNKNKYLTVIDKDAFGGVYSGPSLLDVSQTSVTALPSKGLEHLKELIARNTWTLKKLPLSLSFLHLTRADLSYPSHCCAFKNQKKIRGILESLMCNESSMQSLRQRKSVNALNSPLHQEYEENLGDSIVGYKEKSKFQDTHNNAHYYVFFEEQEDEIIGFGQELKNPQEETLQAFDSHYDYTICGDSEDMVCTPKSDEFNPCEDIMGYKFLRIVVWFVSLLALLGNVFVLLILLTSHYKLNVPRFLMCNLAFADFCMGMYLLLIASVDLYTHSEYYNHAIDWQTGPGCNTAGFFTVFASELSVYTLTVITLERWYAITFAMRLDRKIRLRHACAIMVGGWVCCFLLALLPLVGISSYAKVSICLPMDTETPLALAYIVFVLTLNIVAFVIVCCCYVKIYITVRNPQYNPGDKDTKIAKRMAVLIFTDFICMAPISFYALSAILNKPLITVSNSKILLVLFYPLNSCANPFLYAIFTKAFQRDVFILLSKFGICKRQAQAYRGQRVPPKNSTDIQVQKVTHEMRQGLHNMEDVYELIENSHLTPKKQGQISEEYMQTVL

A short description of assay [10]: qHTS assay to identify small molecule agonists of the estrogen receptor alpha (ER-alpha) signaling pathway in the presence of an antagonist - cell viability counter screen (AID 1259386).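 Further: series mostly up to about 92 µM; cells exposed to compounds for 22 h at 37 °C before the viability read; nearly all actives have a fitted effect of over 30% in size.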 A digest of the protocol: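 ICI-182,780 at 10.0nM final accompanies the compound titration (15 concentrations, 22hr, 37C) on VM7Luc4E2 cells. The CellTiter-Fluor fluorescence readout runs in the same wells as the luciferase assay.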

The target in assay [11] is Progesterone receptor (Homo sapiens) (UniProt P06401). Nature of the assay: qHTS assay to identify small molecule agonists of the progesterone receptor (PR) signaling pathway (AID 1346784; calls by dose curve; further: nearly all actives have a fitted effect of over 30% in size). In outline: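 Fluorescence from LiveBLAzer B/G FRET substrate cleavage (2 hr, RT) reported PR activation in PR-UAS-bla HEK 293T cells treated 16 hr at 37C/5% CO2 with compounds; medium contained 2% charcoal-stripped FBS.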
Sequence of Progesterone receptor (Homo sapiens) (P06401 whole entry, looked up): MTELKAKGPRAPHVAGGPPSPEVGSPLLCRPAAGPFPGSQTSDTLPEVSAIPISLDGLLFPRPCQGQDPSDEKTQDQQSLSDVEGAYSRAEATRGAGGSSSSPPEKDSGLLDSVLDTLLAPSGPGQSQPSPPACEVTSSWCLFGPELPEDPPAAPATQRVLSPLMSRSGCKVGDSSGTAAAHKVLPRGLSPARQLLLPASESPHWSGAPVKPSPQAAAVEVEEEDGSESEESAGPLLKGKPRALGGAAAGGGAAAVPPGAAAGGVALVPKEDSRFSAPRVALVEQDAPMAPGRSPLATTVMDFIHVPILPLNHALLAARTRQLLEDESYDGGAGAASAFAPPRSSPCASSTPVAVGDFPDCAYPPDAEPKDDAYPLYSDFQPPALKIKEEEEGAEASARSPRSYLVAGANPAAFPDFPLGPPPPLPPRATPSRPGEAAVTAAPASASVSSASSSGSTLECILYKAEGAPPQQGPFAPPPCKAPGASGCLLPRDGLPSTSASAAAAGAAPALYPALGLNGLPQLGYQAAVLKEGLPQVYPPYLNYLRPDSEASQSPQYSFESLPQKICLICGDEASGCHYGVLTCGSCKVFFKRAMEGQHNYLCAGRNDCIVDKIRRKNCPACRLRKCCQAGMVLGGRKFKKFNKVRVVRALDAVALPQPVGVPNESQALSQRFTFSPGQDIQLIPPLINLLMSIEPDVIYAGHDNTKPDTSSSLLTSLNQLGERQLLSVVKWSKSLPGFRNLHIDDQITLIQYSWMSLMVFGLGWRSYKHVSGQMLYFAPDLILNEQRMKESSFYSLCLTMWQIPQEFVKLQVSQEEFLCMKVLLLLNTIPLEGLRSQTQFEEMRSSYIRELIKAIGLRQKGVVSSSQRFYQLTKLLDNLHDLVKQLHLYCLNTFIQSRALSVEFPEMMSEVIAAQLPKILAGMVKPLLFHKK

Assay [12] has the same target. Nature of the assay: qHTS assay to identify small molecule antagonists of the progesterone receptor (PR) signaling pathway (AID 1346795; active means well fitted inhibition curve with a large enough effect in the signal ratio in the repeat runs, not every such curve was filed as active; the % refers to the signal ratio). A digest of the protocol:
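Fluorescence intensity measured 2 hr after adding beta-lactamase FRET substrate to PR-UAS-bla HEK293T cells that had been co-treated 16 hr with compound and 1 nM R5020 (final concentration) in 2% charcoal-stripped FBS.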

Assay [13] can be described thus: qHTS assay to identify small molecule antagonists of the progesterone receptor (PR) signaling pathway - cell viability counter screen (AID 1346798). Further: series mostly up to about 92 µM; nearly all actives have a fitted effect of over 50% in size. A digest of the protocol:
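CellTiter-Glo luminescence; PR-UAS-bla HEK293T, 3,000 cells/well; compound + R5020, 16 hr, 37C/5% CO2; 30 min RT before read.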

Assay [14] in a line: qHTS assay to identify small molecule agonists of the progesterone receptor (PR) signaling pathway - cell viability counter screen (AID 1346799; calls by dose curve; further: nearly all actives have a fitted effect of over 45% in size). A digest of the protocol: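 In parallel with the beta-lactamase readout, cytotoxicity toward PR-UAS-bla HEK293T cells was measured by CellTiter-Glo luminescence following 16 hr compound incubation in 2% charcoal-stripped FBS medium.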

Assay [15] is described as follows: qHTS assay to identify small molecule antagonists of the TGF-beta/Smad signaling pathway - cell viability counter screen (AID 1346824). Further: nearly all actives have a fitted effect of over 50% in size. In outline: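 Cytotoxicity counter-screen run in the same wells as the beta-lactamase Smad reporter read: CellTiter-Glo luminescence after 30 min at room temperature. HEK 293T SBE-bla cells had 5 hr compound exposure at 37 C with TGF-beta1 (0.25 ng/mL stock).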

A short description of assay [16]: qHTS assay to identify small molecule agonists of the TGF-beta/Smad signaling pathway - cell viability counter screen (AID 1346829). Further: top concentration of the series differs between compounds; nearly all actives have a fitted effect of over 45% in size. In outline:
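Here the cytotoxicity of library compounds is measured in SBE-bla HEK 293T cells treated for 5 hr, using CellTiter-Glo added to wells already read for the beta-lactamase reporter.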

Assay [17] in a line: qHTS assay to identify small molecule agonists of the TGF-beta/Smad signaling pathway (AID 1346859; active means well fitted activation curve with a large enough effect in the signal ratio in the repeat runs, not every such curve was filed as active; the % refers to the signal ratio; further: series mostly up to about 77 µM). In outline: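 After overnight seeding, SBE-bla HEK 293T cells are dosed with compounds in DMSO and kept 5 hr at 37 C, 5% CO2. LiveBLAzer-type FRET substrate is then applied for 2 hr at room temperature.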
In assay [18] the target is Thyrotropin-releasing hormone receptor (Homo sapiens) (UniProt P34981). Nature of the assay: qHTS assay to identify small molecule antagonists of the thyrotropin-releasing hormone receptor (TRHR) signaling pathway (AID 1346877; active means well fitted inhibition curve with a large enough effect in the repeat runs, not every such curve was filed as active; further: series mostly up to about 51 µM). A digest of the protocol: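 Screening used HEK293 cells engineered with TRHR, with a brief 5 min room-temperature compound exposure preceding addition of TRH to 1 nM. The read-out was kinetic calcium-dye fluorescence, concentration-response from 15 doses in triplicate.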
Sequence of Thyrotropin-releasing hormone receptor (Homo sapiens) (P34981 whole entry, looked up): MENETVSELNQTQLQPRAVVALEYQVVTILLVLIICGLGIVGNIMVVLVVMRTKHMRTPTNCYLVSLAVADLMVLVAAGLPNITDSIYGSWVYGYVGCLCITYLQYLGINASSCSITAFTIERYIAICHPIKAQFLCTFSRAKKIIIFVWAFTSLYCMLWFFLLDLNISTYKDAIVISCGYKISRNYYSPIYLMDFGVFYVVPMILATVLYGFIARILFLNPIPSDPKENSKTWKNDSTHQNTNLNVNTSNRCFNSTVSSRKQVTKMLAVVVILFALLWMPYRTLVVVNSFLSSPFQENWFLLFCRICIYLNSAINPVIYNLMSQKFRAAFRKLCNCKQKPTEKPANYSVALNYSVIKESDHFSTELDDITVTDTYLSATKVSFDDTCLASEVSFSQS

For assay [19] the target is unchanged. Nature of the assay: qHTS assay to identify small molecule agonists of the thyrotropin-releasing hormone receptor (TRHR) signaling pathway (AID 1346891; calls by dose curve;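 further: HEK293 cells expressing TRHR with calcium dye readout; series mostly up to about 58 µM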). A digest of the protocol: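 Compounds were tested as agonists at 15 concentrations, in triplicate, on TRHR-Hek293 cells; calcium-sensitive dye fluorescence was recorded for 3 min following addition.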
Assay [20] is described as follows: qHTS assay to identify small molecule agonists of the estrogen receptor beta (ER-beta) signaling pathway - cell viability counter screen (AID 1259380). Further: nearly all actives have a fitted effect of over 30% in size. In outline:
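Cells used were ER-beta-UAS-bla HEK293T in medium with 2% charcoal-stripped FBS. They were treated for 16 hr at 37C. Viability came from CellTiter-Glo luminescence.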

Records with an inconclusive call do not appear. Where a structure was tested more than once in an assay, its records may differ in their call. Activity calls are given as the source filed them. Unless noted, the call rests on the fitted dose curve; in most records, active means well fitted curve in the direction sought with a large enough effect in the repeat runs; inconclusive means weak or mixed curves; inactive means no such curve, though single readings can be large; an effect the other way counts as inactive or inconclusive.

Sequence of Estrogen receptor (Homo sapiens) (P03372 whole entry, looked up): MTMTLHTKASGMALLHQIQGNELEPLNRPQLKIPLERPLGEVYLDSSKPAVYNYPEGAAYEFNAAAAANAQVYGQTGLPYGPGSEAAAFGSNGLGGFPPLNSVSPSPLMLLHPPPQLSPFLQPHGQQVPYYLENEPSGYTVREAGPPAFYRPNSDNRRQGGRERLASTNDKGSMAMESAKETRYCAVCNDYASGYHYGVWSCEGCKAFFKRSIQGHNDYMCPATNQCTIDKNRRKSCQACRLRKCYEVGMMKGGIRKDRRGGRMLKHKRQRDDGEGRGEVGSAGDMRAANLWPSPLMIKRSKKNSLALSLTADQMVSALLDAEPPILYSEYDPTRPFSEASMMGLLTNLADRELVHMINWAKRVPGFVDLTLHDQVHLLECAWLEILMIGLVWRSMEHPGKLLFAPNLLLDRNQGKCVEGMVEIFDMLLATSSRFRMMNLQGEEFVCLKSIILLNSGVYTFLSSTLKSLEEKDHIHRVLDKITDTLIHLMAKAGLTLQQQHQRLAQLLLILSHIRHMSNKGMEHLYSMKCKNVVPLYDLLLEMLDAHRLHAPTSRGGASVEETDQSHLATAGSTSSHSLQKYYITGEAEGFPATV
Sequence of Estrogen receptor beta (Homo sapiens) (Q92731 whole entry, looked up): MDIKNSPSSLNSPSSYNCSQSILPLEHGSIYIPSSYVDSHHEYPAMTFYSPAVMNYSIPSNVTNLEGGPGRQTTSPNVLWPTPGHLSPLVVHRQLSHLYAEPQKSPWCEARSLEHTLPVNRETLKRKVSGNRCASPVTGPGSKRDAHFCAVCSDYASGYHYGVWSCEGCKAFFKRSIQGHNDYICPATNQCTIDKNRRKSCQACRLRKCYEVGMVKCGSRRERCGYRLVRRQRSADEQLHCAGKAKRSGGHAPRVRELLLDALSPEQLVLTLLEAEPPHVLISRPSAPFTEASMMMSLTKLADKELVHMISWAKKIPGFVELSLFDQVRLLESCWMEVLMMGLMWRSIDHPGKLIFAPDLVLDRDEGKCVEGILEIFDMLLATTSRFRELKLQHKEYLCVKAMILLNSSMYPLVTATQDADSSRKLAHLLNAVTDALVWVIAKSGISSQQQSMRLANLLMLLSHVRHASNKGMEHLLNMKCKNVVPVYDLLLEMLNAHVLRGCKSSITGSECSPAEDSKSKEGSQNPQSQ

With `C=C(C)C(=O)OCCOC(=O)C(=C)C`, the Potency entry in [1], in [2], in [3], in [4], in [6] and in [7] was “inactive” throughout. The Potency entry in assay [9], in assay [10], in assay [11], in [12], in assay [13] and in assay [14] was “inactive” throughout. The Potency result in [15], in assay [16], in assay [18] and in assay [19] was “inactive” throughout. For the same compound, the result in [5], in assay [8] and in assay [17] was inactive.

As to `C[Si](C)(C)O[Si](C)(C)C`, the Potency result in assay [1], in assay [2], in assay [3], in [4], in [20] and in assay [6] was “inactive” each time. Also, the Potency entry in assay [9], in [10], in assay [11], in assay [12], in assay [13] and in assay [15] was “inactive” throughout. Further, the Potency result in assay [16], in assay [18] and in [19] was “inactive” in each case. The call in assay [8] and in [17] was inactive.

Regarding `COC(=O)c1ccccc1`, the Potency result in assay [1], in assay [2], in assay [3], in assay [4], in [20] and in [6] was “inactive” in each case. In addition, the Potency result in [9], in [10], in [11], in [12], in [13] and in [15] was “inactive” throughout. In addition, the Potency entry in [16], in [18] and in assay [19] was “inactive” throughout. The result in [8] and in assay [17] was inactive.

In the case of `O=[N+]([O-])c1ccc2c(c1)Cc1ccccc1-2`, the Potency entry in [1], in assay [2], in assay [3], in assay [4], in [20] and in assay [6] was “inactive” throughout. Further, the Potency result in [7], in [9], in assay [10], in [11], in [13] and in [14] was “inactive” throughout. For the same compound, the Potency result in [15] and in [16] was “inactive” each time. Besides, the compound was called inactive in assay [8] and in assay [17].

In the case of `O=C=Nc1ccc(Cc2ccc(N=C=O)cc2)cc1`, the Potency result in assay [1], in assay [2], in assay [3], in [4], in assay [20] and in [6] was “inactive” each time. In addition, the Potency entry in assay [9], in [10], in assay [11], in [13], in assay [14] and in [15] was “inactive” throughout. In assay [16], the Potency entry was “inactive”. Moreover, the call in [8] and in [17] was inactive.

Take `Clc1nc(Cl)c(Cl)c(Cl)c1Cl`: the Potency result in assay [1], in assay [2], in assay [3], in [20], in assay [6] and in assay [9] was “inactive” throughout. Besides, the Potency entry in [10], in assay [11], in assay [12], in assay [13], in [15] and in assay [16] was “inactive” throughout. Further, in [4], the Potency was 61.4 µM (active). In addition, the compound was called inactive in [8] and in assay [17].

Take `Cc1cccc(C(=O)O)c1`: the Potency in [1] is 381 nM (active) and inactive. Further, the Potency entry in assay [2], in assay [3], in assay [4], in assay [6], in assay [7] and in assay [9] was “inactive” throughout. Besides, the Potency result in assay [10], in assay [11], in [12], in assay [13], in [14] and in assay [15] was “inactive” in each case. In addition, the Potency entry in [16] was “inactive”. Moreover, the result in [5], in assay [8] and in assay [17] was inactive.
